Data as given in PubChem BioAssay (EPA / NIEHS).
Results filed as inconclusive are left out. Active and inactive are the calls of the source. The calls were made as follows: active = hit-call score of the fitted dose curve at least 0.9, where 1 is the maximum; inconclusive = response in the unintended direction; inactive = score below 0.9.

How the values were obtained:
[1] = biological target: frog Thyroid hormone Receptor alpha (TRa), thra-a (gene 397942) (UniProt P15204); test: ATG_frTRa_XSP1: Attagene TRANS-FACTORIAL Multi-Species (XSP1) HepG2 Assay for frog Thyroid hormone Receptor alpha (TRa) (AID 2283804)
Summary of the method: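 Reporter transcript induction, measured by RT-PCR with 6-FAM labelling and capillary electrophoresis, 24 hr after dosing transiently transfected HepG2 cells expressing a frog TRa-GAL4 fusion; medium contained 3 nM 6-alpha-fluorotestosterone; increase over DMSO scored.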

[2] = biological target: human Thyroid hormone Receptor alpha (TRa), THRA (gene 7067) (UniProt P10827); test: ATG_hTRa_XSP1: Attagene TRANS-FACTORIAL Multi-Species (XSP1) HepG2 Assay for human Thyroid hormone Receptor alpha (TRa) (AID 2283805)
Summary of the method: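 Reporter transcripts from the human TRa-Gal4 TRANS unit quantified by RT-PCR, fluorescent labeling and capillary electrophoresis after 24 hours of chemical exposure in transfected HepG2 cells; medium contains 3 nM 6-alpha-fluorotestosterone. Positive direction fit against DMSO.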

[3] = biological target: zebrafish Thyroid Hormone Receptor alpha (TRa), thraa (gene 30670) (UniProt Q98867); test: ATG_zfTRa_XSP1: Attagene TRANS-FACTORIAL Multi-Species (XSP1) HepG2 Assay for zebrafish Thyroid Hormone Receptor alpha (TRa) (AID 2283807)
Summary of the method: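 Reporter transcripts driven by a chimeric zebrafish TRa–Gal4 protein were measured by RT-PCR with fluorescent labelling and capillary electrophoresis. These came from transiently transfected HepG2 cells after 24 h chemical exposure, with 3 nM 6-alpha-fluorotestosterone added; baseline was DMSO.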

[4] = biological target: human Thyroid hormone Receptor beta (TRb), THRB (gene 7068) (UniProt P10828); test: ATG_hTRb_XSP1: Attagene TRANS-FACTORIAL Multi-Species (XSP1) HepG2 Assay for human Thyroid hormone Receptor beta (TRb) (AID 2283808)
Summary of the method: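 Readout is reporter mRNA induction measured by RT-PCR, fluorescent labelling and capillary electrophoresis, fitted upward relative to DMSO. Transiently transfected human HepG2 cells expressing NR-Gal4 chimeras were dosed for 24 h, medium containing 3 nM 6-alpha-fluorotestosterone.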

[5] = biological target: zebrafish Thyroid Hormone Receptor beta (TRb), thrb (gene 30607) (UniProt Q9PVE4); test: ATG_zfTRb_XSP1: Attagene TRANS-FACTORIAL Multi-Species (XSP1) HepG2 Assay for zebrafish Thyroid Hormone Receptor beta (TRb) (AID 2283809)
Summary of the method: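 HepG2 cells transiently transfected with multiplexed GAL4-UAS reporter units expressing chimeric zebrafish TRb–Gal4. Dosed 24 h with 3 nM 6-alpha-fluorotestosterone present; reporter mRNA measured by RT-PCR, HpaI digestion and capillary electrophoresis; gain of signal versus DMSO.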

[6] = ATG_XTT_Cytotoxicity_XSP1: Cytotoxicity Assessment in the Attagene TRANS-FACTORIAL Multi-Species (XSP1) HepG2 Assay (AID 2283810)
Summary of the method: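 XTT viability readout taken at 24 hours post-dosing in HepG2 liver cells co-treated with 3 nM 6-alpha-fluorotestosterone. Signal loss relative to DMSO controls reflects cytotoxicity.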

[7] = ATG_M_06_XSP2: Attagene TRANS-FACTORIAL Multi-Species (XSP2) HepG2 Assay for M06 Transcription Factor (Internal Marker) (AID 2283811);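 also: internal background marker reporter mRNA measured by RT-PCR and capillary electrophoresis; hits are increases in signal above the DMSO baseline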
Summary of the method: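 Readout: fluorescent reporter-mRNA peaks by capillary electrophoresis after RT-PCR and HpaI digest, scored upward relative to DMSO. Transfected HepG2, 24 h chemical exposure, with 3 nM 6-alpha-fluorotestosterone and 1.5 nM norgestrel added.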

[8] = system: turtle Estrogen Receptor (ERa), gene 101933533; test: ATG_trERa_XSP2: Attagene TRANS-FACTORIAL Multi-Species (XSP2) HepG2 Assay for turtle Estrogen Receptor (ERa) (AID 2283812);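 also: human HepG2 liver cells transiently expressing turtle ERa-Gal4 chimeric receptor; actives raise reporter signal above DMSO so AC50 reflects agonist activity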
Description: ATG_XSP2_multi-species_TRANS is a cell-based, multiplexed assay created by modifying the existing Attagene TRANS-FACTORIAL system to include a panel of nuclear receptors from some or all the following species: human (Homo sapiens), mouse (Mus musculus), frog (Xenopus laevis), zebrafish (Danio rerio), chicken (Gallus gallus), and turtle (Chrysemys picta). The ECOTOX-FACTORIAL format uses HepG2, a human liver cell line, with measurements taken at 24 hours after chemical dosing in a 24-well plate. Xsp2 included 3 nM 6-alpha-fluorotestosterone and 1.5 nM norgestrel to stimulate the androgen receptor.ATG_trERa_XSP2 is one of 29 assay components measured or calculated from the ATG_XSP2_multi-species_TRANS assay. It is designed to make measurements of mRNA induction, a form of inducible reporter, as detected with fluorescence intensity signals by Reverse transcription polymerase chain reaction (RT-PCR) and Capillary electrophoresis technology.The assay endpoint ATG_trERa_XSP2 was analyzed in the positive analysis fitting direction relative to DMSO as the negative control and baseline of activity. […] Furthermore, this assay endpoint can be referred to as a primary readout, because this assay has produced multiple assay endpoints where this one serves a reporter gene function. […]

[9] = biological target: mouse Peroxisome Proliferator-activated Receptor gamma (PPARg), Pparg (gene 19016) (UniProt P37238); test: ATG_mPPARg_XSP1: Attagene TRANS-FACTORIAL Multi-Species (XSP1) HepG2 Assay for mouse Peroxisome Proliferator-activated Receptor gamma (PPARg) (AID 2283802)
Summary of the method: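 Readout is reporter mRNA induction, measured by RT-PCR with 6-FAM labelling, HpaI digestion and capillary electrophoresis, 24 h post-dose relative to DMSO. Transient multi-reporter transfection of human HepG2 with mouse PPARg–GAL4 fusion; 3 nM 6-alpha-fluorotestosterone included.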

[10] = biological target: Nuclear receptor subfamily 1 group I member 2 (Mus musculus) (UniProt O54915); test: ATG_mPXR_XSP1: Attagene TRANS-FACTORIAL Multi-Species (XSP1) HepG2 Assay for mouse Pregnane X Receptor (PXR) (AID 2283803)
Summary of the method: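 Transiently transfected HepG2 cells expressing a receptor-Gal4 chimera drive a GAL4-UAS reporter; 3 nM 6-alpha-fluorotestosterone included. Reporter mRNA read 24 h post-dose by RT-PCR and capillary electrophoresis; gain of signal relative to DMSO.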

human Thyroid hormone Receptor alpha (TRa), THRA (gene 7067), sequence (P10827 whole entry, looked up, the tested form may be a part): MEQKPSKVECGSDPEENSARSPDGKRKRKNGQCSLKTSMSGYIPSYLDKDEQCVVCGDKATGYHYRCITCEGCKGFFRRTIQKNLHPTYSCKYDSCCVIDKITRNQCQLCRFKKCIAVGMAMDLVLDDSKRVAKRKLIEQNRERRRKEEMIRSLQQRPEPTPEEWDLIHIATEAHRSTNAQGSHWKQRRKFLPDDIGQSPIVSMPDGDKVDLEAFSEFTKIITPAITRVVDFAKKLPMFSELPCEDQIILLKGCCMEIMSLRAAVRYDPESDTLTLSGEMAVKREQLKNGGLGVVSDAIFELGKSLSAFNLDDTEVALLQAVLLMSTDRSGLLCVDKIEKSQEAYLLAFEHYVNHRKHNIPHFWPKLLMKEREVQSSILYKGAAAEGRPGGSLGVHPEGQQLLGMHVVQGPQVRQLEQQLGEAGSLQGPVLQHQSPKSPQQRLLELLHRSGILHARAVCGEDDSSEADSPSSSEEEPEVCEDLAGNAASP
human Thyroid hormone Receptor beta (TRb), THRB (gene 7068), sequence (P10828 whole entry, looked up, the tested form may be a part): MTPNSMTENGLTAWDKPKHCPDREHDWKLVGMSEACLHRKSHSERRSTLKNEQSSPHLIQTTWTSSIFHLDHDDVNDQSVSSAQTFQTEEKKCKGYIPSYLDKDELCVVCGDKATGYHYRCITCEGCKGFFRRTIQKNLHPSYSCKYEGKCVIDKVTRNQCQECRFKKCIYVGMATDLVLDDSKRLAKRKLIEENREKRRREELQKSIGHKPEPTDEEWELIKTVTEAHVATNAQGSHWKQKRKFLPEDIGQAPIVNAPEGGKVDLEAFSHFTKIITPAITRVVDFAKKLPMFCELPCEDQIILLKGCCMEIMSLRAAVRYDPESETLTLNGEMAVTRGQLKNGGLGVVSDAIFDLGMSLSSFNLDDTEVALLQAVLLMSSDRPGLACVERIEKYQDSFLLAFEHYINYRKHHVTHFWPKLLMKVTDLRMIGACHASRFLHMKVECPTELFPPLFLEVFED
zebrafish Thyroid Hormone Receptor alpha (TRa), thraa (gene 30670), sequence (Q98867 whole entry, looked up, the tested form may be a part): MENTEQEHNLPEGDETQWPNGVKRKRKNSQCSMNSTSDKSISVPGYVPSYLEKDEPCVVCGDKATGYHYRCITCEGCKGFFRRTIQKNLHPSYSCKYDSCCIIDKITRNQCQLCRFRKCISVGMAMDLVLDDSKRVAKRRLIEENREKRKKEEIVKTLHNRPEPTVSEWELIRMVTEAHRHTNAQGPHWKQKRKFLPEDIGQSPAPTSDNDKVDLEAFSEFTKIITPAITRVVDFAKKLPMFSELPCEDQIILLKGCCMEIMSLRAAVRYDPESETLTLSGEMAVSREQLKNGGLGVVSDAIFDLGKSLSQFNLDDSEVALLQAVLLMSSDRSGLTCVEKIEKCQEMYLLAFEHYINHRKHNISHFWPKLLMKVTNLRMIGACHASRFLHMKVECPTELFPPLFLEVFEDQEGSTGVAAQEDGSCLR
zebrafish Thyroid Hormone Receptor beta (TRb), thrb (gene 30607), sequence (Q9PVE4 whole entry, looked up, the tested form may be a part): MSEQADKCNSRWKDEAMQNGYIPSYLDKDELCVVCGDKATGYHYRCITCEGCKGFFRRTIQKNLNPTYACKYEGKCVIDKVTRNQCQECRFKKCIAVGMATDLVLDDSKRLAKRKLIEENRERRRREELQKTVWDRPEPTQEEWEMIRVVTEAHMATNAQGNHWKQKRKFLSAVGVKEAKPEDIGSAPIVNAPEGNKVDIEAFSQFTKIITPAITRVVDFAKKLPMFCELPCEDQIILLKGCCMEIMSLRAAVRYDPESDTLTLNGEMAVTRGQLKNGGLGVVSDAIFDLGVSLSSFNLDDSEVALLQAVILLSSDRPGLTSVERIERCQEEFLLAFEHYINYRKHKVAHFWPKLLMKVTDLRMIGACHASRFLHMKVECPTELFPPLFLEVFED
Nuclear receptor subfamily 1 group I member 2 (Mus musculus), sequence (O54915 whole entry, looked up, the tested form may be a part): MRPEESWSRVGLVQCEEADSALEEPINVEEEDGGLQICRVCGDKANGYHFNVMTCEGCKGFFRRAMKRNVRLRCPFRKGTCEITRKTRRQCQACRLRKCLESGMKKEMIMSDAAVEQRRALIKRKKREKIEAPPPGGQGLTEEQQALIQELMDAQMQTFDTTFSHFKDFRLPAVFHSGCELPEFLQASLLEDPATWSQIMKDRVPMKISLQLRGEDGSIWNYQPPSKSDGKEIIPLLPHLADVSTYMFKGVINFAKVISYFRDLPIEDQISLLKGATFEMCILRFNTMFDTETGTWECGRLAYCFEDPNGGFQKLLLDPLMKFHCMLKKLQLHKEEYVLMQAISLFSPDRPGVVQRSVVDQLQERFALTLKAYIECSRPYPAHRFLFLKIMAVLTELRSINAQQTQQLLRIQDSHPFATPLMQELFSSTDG
mouse Peroxisome Proliferator-activated Receptor gamma (PPARg), Pparg (gene 19016), sequence (P37238 whole entry, looked up, the tested form may be a part): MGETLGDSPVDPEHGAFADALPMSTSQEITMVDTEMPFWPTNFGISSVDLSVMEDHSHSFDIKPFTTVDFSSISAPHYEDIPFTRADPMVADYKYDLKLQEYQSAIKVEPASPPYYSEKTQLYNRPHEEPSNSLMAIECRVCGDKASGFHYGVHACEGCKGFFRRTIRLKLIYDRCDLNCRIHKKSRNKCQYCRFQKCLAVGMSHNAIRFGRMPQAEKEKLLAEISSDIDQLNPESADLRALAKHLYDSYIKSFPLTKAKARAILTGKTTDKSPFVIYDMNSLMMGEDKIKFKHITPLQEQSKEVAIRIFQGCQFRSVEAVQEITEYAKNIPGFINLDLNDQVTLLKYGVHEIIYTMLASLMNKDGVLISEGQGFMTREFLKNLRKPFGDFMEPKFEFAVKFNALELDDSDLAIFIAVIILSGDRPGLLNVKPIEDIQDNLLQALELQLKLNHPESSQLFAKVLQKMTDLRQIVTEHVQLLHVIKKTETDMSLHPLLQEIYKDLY
frog Thyroid hormone Receptor alpha (TRa), thra-a (gene 397942), sequence (P15204 whole entry, looked up, the tested form may be a part): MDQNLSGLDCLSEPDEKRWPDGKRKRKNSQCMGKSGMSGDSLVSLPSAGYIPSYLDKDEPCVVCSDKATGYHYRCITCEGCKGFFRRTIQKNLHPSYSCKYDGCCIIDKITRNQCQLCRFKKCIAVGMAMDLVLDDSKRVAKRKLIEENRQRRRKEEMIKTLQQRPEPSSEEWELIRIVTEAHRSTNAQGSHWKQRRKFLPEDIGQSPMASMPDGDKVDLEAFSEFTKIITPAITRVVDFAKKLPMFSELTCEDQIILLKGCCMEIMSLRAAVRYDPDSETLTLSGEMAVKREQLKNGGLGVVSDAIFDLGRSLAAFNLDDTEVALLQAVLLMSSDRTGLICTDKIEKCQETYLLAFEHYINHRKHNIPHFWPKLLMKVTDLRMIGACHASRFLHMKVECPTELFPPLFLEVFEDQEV

Structure (SMILES): C[C@]12CC[C@H]3C(=CCc4cc(O)ccc43)[C@@H]1CCC2=O
- outcome [1]: inactive
- outcome [2]: inactive
- outcome [3]: inactive
- outcome [4]: inactive
- outcome [5]: inactive
- outcome [6]: inactive
- outcome [7]: inactive
- AC50 [8]: 0.0129 µM (active)

Structure (SMILES): O=C(c1ccccc1)c1ccc(O)cc1O
- outcome [9]: inactive
- outcome [10]: inactive
- outcome [2]: inactive
- outcome [3]: inactive
- outcome [4]: inactive
- outcome [5]: inactive
- outcome [7]: inactive
- AC50 [8]: 2.81 µM (active)
